Source: PubChem BioAssay AID1159580 (chemical genetic matrix, 2015)
Hit rate of the full screen: of about 5,500 compounds, about 2,000 (36%) were called active. Roughly 18% stayed inconclusive and do not appear here. Cut-off read from the data, not from the text of the source: active = normalized growth mostly below about 0.91 (no sharp cut-off); inconclusive = no clear call, values can overlap the other calls; inactive = mostly above about 0.92. This is one part of the list.

Test: chemical genetic growth profiling, strain panel (AID 1159580);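 note: tested at 20 µM; growth read once vehicle control cultures reached saturation at 30 °C; 1 = growth at the plate median or of vehicle wells; lower values mean less growth of the strain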
Conditions: growth OD

Measured: normalized growth

CN(C)CCc1c[nH]c2ccc(CS(=O)(=O)N3CCCC3)cc12
inactive: S. cerevisiae deletion strains, locus YJR075W, strain HOC1, active compounds read low 1 | S. cerevisiae deletion strains, locus YKL009W, strain mrt4, active compounds read low 0.992 | S. cerevisiae deletion strains, locus YKL068W, active compounds read low 0.987 | S. cerevisiae deletion strains, locus YKL085W, strain MDH1 (second series), active compounds read low 0.983 | S. cerevisiae deletion strains, locus YKL085W, strain MDH1, active compounds read low 0.983 | S. cerevisiae deletion strains, locus YKL160W, strain elf1, active compounds read low 1.03 | S. cerevisiae deletion strains, locus YKL190W, strain CNB1, active compounds read low 1 | S. cerevisiae deletion strains, locus YKR001C, strain vps1, active compounds read low 0.988 | S. cerevisiae deletion strains, locus YKR026C, strain gcn3, active compounds read low 0.976 | S. cerevisiae deletion strains, locus YKR091W, strain srl3, active compounds read low 1.01 | S. cerevisiae deletion strains, locus YLL001W, strain dnm1, active compounds read low 0.971 | S. cerevisiae deletion strains, locus YLL026W, active compounds read low 0.98 | S. cerevisiae deletion strains, locus YLL041C, strain sdh2, active compounds read low 1 | S. cerevisiae deletion strains, locus YLR027C, strain aat2, active compounds read low 0.997 | S. cerevisiae deletion strains, locus YLR039C, strain RIC1, active compounds read low 0.971 | S. cerevisiae deletion strains, locus YLR058C, strain SHM2, active compounds read low 0.991 | S. cerevisiae deletion strains, locus YLR102C, strain apc9, active compounds read low 0.995 | S. cerevisiae deletion strains, locus YLR113W, strain HOG1, active compounds read low 0.979 | S. cerevisiae deletion strains, locus YLR221C, strain rsa3, active compounds read low 0.96 | S. cerevisiae deletion strains, locus YLR258W, strain gsy2, active compounds read low 1 | S. cerevisiae deletion strains, locus YLR262C, strain YPT6 (second series), active compounds read low 1 | S. cerevisiae deletion strains, locus YLR262C, strain YPT6, active compounds read low 0.968 | S. cerevisiae deletion strains, locus YLR268W, strain sec22, active compounds read low 0.971 | S. cerevisiae deletion strains, locus YLR320W, strain mms22, active compounds read low 0.945 | S. cerevisiae deletion strains, locus YLR330W, strain CHS5, active compounds read low 0.988 | S. cerevisiae deletion strains, locus YLR342W, strain FKS1 (second series), active compounds read low 1.02 | S. cerevisiae deletion strains, locus YLR342W, strain FKS1, active compounds read low 1.01 | S. cerevisiae deletion strains, locus YLR357W, strain rsc2, active compounds read low 1.01 | S. cerevisiae deletion strains, locus YLR370C, strain arc18, active compounds read low 0.992 | S. cerevisiae deletion strains, locus YLR371W, strain rom2, active compounds read low 0.983 | S. cerevisiae deletion strains, locus YLR384C, strain iki3, active compounds read low 0.983 | S. cerevisiae deletion strains, locus YLR418C, strain cdc73, active compounds read low 0.959 | S. cerevisiae deletion strains, locus YML016C, strain PPZ1, active compounds read low 0.987 | S. cerevisiae deletion strains, locus YML032C, strain rad52, active compounds read low 0.99 | S. cerevisiae deletion strains, locus YML120C, strain ndi1, active compounds read low 0.972 | S. cerevisiae deletion strains, locus YML124C, strain tub3, active compounds read low 0.979 | S. cerevisiae deletion strains, locus YMR058W, strain fet3, active compounds read low 0.976 | S. cerevisiae deletion strains, locus YMR078C, strain ctf18, active compounds read low 0.986 | S. cerevisiae deletion strains, locus YMR125W, strain sto1, active compounds read low 0.999 | S. cerevisiae deletion strains, locus YMR129W, active compounds read low 0.98 | S. cerevisiae deletion strains, locus YMR205C, strain PFK2, active compounds read low 0.967 | S. cerevisiae deletion strains, locus YMR223W, strain ubp8, active compounds read low 0.996 | S. cerevisiae deletion strains, locus YMR231W, strain pep5, active compounds read low 0.991 | S. cerevisiae deletion strains, locus YMR263W, strain SAP30, active compounds read low 1.01 | S. cerevisiae deletion strains, locus YMR307W, strain GAS1, active compounds read low 0.994 | S. cerevisiae deletion strains, locus YNL067W, strain RPL9B, active compounds read low 1.03 | S. cerevisiae deletion strains, locus YNL071W, strain lat1, active compounds read low 0.985 | S. cerevisiae deletion strains, locus YNL128W, strain TEP1, active compounds read low 1 | S. cerevisiae deletion strains, locus YNL153C, strain GIM3, active compounds read low 0.995 | S. cerevisiae deletion strains, locus YNL183C, strain NPR1, active compounds read low 0.926 | S. cerevisiae deletion strains, locus YNL209W, strain ssb2, active compounds read low 0.974 | S. cerevisiae deletion strains, locus YNL233W, strain BNI4, active compounds read low 0.988 | S. cerevisiae deletion strains, locus YNL248C, strain rpa49, active compounds read low 1.03 | S. cerevisiae deletion strains, locus YNL250W, strain rad50, active compounds read low 0.986 | S. cerevisiae deletion strains, locus YNL271C, strain bni1, active compounds read low 0.984 | S. cerevisiae deletion strains, locus YNL298W, strain CLA4, active compounds read low 0.981 | S. cerevisiae deletion strains, locus YNL307C, strain MCK1, active compounds read low 0.985 | S. cerevisiae deletion strains, locus YNL322C, strain KRE1 (second series), active compounds read low 1.02 | S. cerevisiae deletion strains, locus YNL322C, strain KRE1, active compounds read low 0.999 | S. cerevisiae deletion strains, locus YNR049C, strain mso1, active compounds read low 0.997 | S. cerevisiae deletion strains, locus YNR052C, strain pop2, active compounds read low 0.992 | S. cerevisiae deletion strains, locus YOL006C, strain TOP1, active compounds read low 0.959 | S. cerevisiae deletion strains, locus YOL012C, strain htz1 0.726 | S. cerevisiae deletion strains, locus YOL147C, strain pex11, active compounds read low 0.995 | S. cerevisiae deletion strains, locus YOR001W, strain rrp6, active compounds read low 0.938 | S. cerevisiae deletion strains, locus YOR061W, strain CKA2, active compounds read low 0.994 | S. cerevisiae deletion strains, locus YOR069W, strain VPS5, active compounds read low 0.992 | S. cerevisiae deletion strains, locus YOR070C, strain gyp1, active compounds read low 1 | S. cerevisiae deletion strains, locus YOR080W, strain dia2, active compounds read low 1 | S. cerevisiae deletion strains, locus YOR083W, strain WHI5, active compounds read low 1 | S. cerevisiae deletion strains, locus YOR106W, strain vam3, active compounds read low 1.04 | S. cerevisiae deletion strains, locus YOR136W, strain idh2, active compounds read low 0.983 | S. cerevisiae deletion strains, locus YOR144C, strain elg1, active compounds read low 0.981 | S. cerevisiae deletion strains, locus YOR184W, strain ser1, active compounds read low 0.989 | S. cerevisiae deletion strains, locus YOR231W, strain MKK1, active compounds read low 0.957 | S. cerevisiae deletion strains, locus YOR265W, strain rbl2, active compounds read low 0.99 | S. cerevisiae deletion strains, locus YOR270C, strain vph1, active compounds read low 0.945 | S. cerevisiae deletion strains, locus YOR290C, strain snf2, active compounds read low 1.02 | S. cerevisiae deletion strains, locus YOR316C, strain cot1, active compounds read low 0.989 | S. cerevisiae deletion strains, locus YPL051W, strain arl3, active compounds read low 1.02 | S. cerevisiae deletion strains, locus YPL055C, strain LGE1, active compounds read low 1.02 | S. cerevisiae deletion strains, locus YPL078C, strain atp4, active compounds read low 1.02 | S. cerevisiae deletion strains, locus YPL106C, strain sse1, active compounds read low 1.02 | S. cerevisiae deletion strains, locus YPL240C, strain hsp82, active compounds read low 0.985 | S. cerevisiae deletion strains, locus YPL241C, strain CIN2, active compounds read low 1.03 | S. cerevisiae deletion strains, locus YPL256C, strain CLN2, active compounds read low 0.959 | S. cerevisiae deletion strains, locus YPR119W, strain clb2, active compounds read low 0.994 | S. cerevisiae deletion strains, locus YPR141C, strain kar3, active compounds read low 0.983 | S. cerevisiae deletion strains, locus YPR163C, strain tif3, active compounds read low 0.985 | S. cerevisiae deletion strains, locus YPR167C, strain met16, active compounds read low 0.982 | S. cerevisiae deletion strains, strain wtn01, active compounds read low 0.99 | S. cerevisiae strains, strain wild type, active compounds read low 1.02
